KCNH2 3.1 block: inhibitors of human KCNH2 3.1 potassium channel isoform; AID 720553; U2OS KCNH2 3.1, thallium flux FluxOr; hits give low values; activity change, % (tested at about 1.8 µM); hit rate 0.95% among 340,000;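 active means maximum activity change below -70%; inconclusive means maximum activity change from -70% to -50%; inactive means maximum activity change above -50%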;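 further: thallium influx rate constant from kinetic fluorescence after stimulation buffer; on the % scale 0 is the no-effect control and ±100 the full control effect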
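Virally transduced U2OS (3.1 isoform, 4 h infection in dark at RT) → overnight 37 C → FluxOr + Red40 in HBSS/HEPES, 45 min → stimulation buffer, 2 min kinetic read → rate constant vs DMSO controls.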
KB-V1 cytotox: KB-V1 MDR subline cytotoxicity; KB-V1 MDR cells viability, CellTiter-Glo, 72 h; Potency, µM (top dose mostly 46.1 µM), most hits filed as cytotoxic; hit rate 3.4% among 400,000; AID 1347076; further: potency means the concentration at half of the fitted maximal effect; on the % scale 0 is the no-effect control and ±100 the full control effect; nearly all actives have a fitted effect of over 60% in size
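Readout: CellTiter-Glo luminescence, 10 min after addition. Cells: KB-V1 MDR subline, 72 h at 37 degrees C with compound. Analysis: corrected, normalized data fitted to concentration-effect curves.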
KB-3-1 tox: kills parental KB-3-1 adenocarcinoma cells | KB-3-1 viability, CellTiter-Glo ATP luminescence, 72 h | Potency, µM (series often up to 46.1 µM), most hits filed as cytotoxic | hit rate 1.4% among 400,000 | AID 1347075; further: potency means the concentration at half of the fitted maximal effect; on the % scale 0 is the no-effect control and ±100 the full control effect; nearly all actives have a fitted effect of over 60% in size
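Viability of parental KB-3-1 cells, measured by CellTiter-Glo luminescence, followed a 72 h incubation at 37 °C with pinned compounds in phenol-red-free DMEM containing 10% FBS.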
hERG WT inh: KCNH2 (human, wildtype) channel inhibition | AID 720551 | U2OS, BacMam KCNH2, thallium flux FluxOr; hits give low values | hit rate 0.37% among 340,000 | Q12809 | activity change, % at 1.84 µM;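 active means maximum activity change below -70%; inconclusive means maximum activity change between -70% and -50%; inactive means maximum activity change above -50%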; further: on the % scale 0 is the no-effect control and ±100 the full control effect
Target sequence (Q12809 whole entry, looked up): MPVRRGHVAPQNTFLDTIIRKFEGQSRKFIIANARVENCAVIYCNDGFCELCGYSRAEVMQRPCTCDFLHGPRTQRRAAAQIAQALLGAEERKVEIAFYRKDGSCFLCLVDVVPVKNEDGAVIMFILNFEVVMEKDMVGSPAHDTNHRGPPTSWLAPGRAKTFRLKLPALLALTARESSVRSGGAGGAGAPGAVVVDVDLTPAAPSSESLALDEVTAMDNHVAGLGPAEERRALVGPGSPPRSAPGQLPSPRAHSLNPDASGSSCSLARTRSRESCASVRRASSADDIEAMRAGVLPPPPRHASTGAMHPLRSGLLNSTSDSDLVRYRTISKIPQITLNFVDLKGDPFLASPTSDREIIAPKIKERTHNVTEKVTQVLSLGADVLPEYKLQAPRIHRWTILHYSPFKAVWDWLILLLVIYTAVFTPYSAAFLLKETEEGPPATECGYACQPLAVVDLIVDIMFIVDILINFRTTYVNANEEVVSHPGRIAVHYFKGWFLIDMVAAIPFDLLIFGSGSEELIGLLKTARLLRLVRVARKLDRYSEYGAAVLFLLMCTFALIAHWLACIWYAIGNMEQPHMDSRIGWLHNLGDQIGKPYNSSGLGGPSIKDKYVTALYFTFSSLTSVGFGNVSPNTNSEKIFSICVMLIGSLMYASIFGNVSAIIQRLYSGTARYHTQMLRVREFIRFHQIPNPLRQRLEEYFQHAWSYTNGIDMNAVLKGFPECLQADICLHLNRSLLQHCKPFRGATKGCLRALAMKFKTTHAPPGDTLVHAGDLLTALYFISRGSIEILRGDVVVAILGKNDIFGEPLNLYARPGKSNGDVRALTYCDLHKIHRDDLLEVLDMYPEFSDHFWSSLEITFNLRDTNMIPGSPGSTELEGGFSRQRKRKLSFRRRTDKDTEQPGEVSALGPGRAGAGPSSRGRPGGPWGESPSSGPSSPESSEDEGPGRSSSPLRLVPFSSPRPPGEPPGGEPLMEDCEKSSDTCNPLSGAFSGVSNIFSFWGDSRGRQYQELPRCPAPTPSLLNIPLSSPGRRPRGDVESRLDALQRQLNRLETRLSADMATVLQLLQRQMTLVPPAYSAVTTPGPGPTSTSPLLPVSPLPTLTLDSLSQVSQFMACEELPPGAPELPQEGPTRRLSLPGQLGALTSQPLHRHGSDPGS
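U2OS cells were transduced with wild-type KCNH2 virus (2.03 x 10^8 / mL) for 4 h at room temperature, then cultured overnight at 37 C. Thallium flux was read with FluxOr dye. Rate constants were normalized to DMSO controls.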
MCF10A rerep: inducers of DNA re-replication in MCF 10A breast cells; MCF 10A DNA re-replication, Hoechst nuclear intensity, 48 h; Potency, µM (titrated, usually from 46.1 µM), without a hit: at the top dose activity, positive = re-replication, most hits filed as activators; hit rate 2.9% among 350,000; AID 624296; further: potency means the concentration at half of the fitted maximal effect; % of control where 0% means no effect; nearly all actives have a fitted effect of over 50% in size
SW480 rerep: induces DNA re-replication in SW480 colon adenocarcinoma cells; SW480 DNA re-replication, Hoechst DNA content imaging, 48 h; Potency, µM (doses to about 46.1 µM), for inactives: top-dose re-replication activation, most hits filed as activators; hit rate 1.8% among 340,000; AID 624297; further: potency means the concentration at half of the fitted maximal effect; % of control where 0% means no effect; nearly all actives have a fitted effect of over 55% in size
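250 cells/well; 23 nL cpd via pin tool; 48 hr, 37 C, 5% CO2; Hoechst 40 min; imager read of total nuclear intensity, ex 405/em 500-530 nm.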
Starred values were filed as active, the others as inactive. Rows were chosen to be rich in hits. Some 7.6% of all compounds tested hit in one or more screens of this group. Unless noted, the call rests on the fitted dose curve; in most records, active means well fitted curve in the direction sought with a large enough effect; inconclusive means small, poorly fitted or top-dose-only effect, or another doubt; inactive means no such curve, though single readings can be large; an effect the other way counts as inactive or inconclusive.

What do the screens show for `COCCN1C2=C(C(=O)CC(C)(C)C2)C(c2ccc(OC)c(OC)c2)C2=C1CC(C)(C)CC2=O`?
KCNH2 3.1 block: -5; KB-V1 cytotox: inactive; KB-3-1 tox: inactive; hERG WT inh: 9; MCF10A rerep: 1%; SW480 rerep: -5%

What do the screens show for `O=C(Cc1ccc(NC(=O)N2CCCCc3ccccc32)cc1)NCc1cccc(Br)c1`?
KB-V1 cytotox: inactive; KB-3-1 tox: inactive

What do the screens show for `CC(C)NC(=O)C1(C)CCN1C(=O)c1ccccc1F` (stereo unspecified)?
KB-V1 cytotox: inactive; KB-3-1 tox: inactive

How did Cc1cc(SCC#N)n2nc(C)c(-c3ccccc3)c2n1 do in these assays?
KCNH2 3.1 block: -5; KB-V1 cytotox: inconclusive; KB-3-1 tox: inconclusive; hERG WT inh: -18; MCF10A rerep: inconclusive; SW480 rerep: 4%

How did CCOc1ccc(NC(=O)c2c(C)nn(-c3ccc(F)cc3)c2-n2cccc2)cc1 do in these assays?
KB-V1 cytotox: inactive; KB-3-1 tox: inactive

Results for CCc1nc(SCC(=O)Nc2ccc3c(c2)OCCO3)c2oc3ccccc3c2n1 ?
KCNH2 3.1 block: -4; KB-V1 cytotox: 21µM*; KB-3-1 tox: inconclusive; hERG WT inh: -21; MCF10A rerep: 23µM*; SW480 rerep: 1%

Results for O=C(c1ccco1)N1N=C(c2ccc3nccnc3c2)CC1c1ccccc1 (stereo unspecified) ?
KCNH2 3.1 block: 3; KB-V1 cytotox: inactive; KB-3-1 tox: inactive; hERG WT inh: 2; MCF10A rerep: 1%; SW480 rerep: -18%

Results for OC(C[n+]1c(Cl)ccc2ccccc21)c1ccccc1 (stereo unspecified) ?
KB-V1 cytotox: inconclusive; KB-3-1 tox: inactive

Results for COc1cc(OC)c(C2=Nc3ccc(Br)cc3C(c3ccccc3)N2CC(=O)NN)cc1OC (stereo unspecified) ?
KCNH2 3.1 block: 2; KB-V1 cytotox: inactive; KB-3-1 tox: inactive; hERG WT inh: -1; MCF10A rerep: 2.9µM*; SW480 rerep: -9%

Results for COc1ccc(NC(=O)c2cccc(S(=O)(=O)N3CCc4ccccc43)c2)cn1 ?
KCNH2 3.1 block: -1; KB-V1 cytotox: 13µM*; KB-3-1 tox: inactive; hERG WT inh: 4; MCF10A rerep: 14%; SW480 rerep: -2%

Results for Cc1ccc(CNC(=O)Cn2cnc(C(=O)Nc3ccc(C)c(C)c3)n2)o1 ?
KCNH2 3.1 block: 5; KB-V1 cytotox: inactive; KB-3-1 tox: inactive; hERG WT inh: 3; MCF10A rerep: -9%; SW480 rerep: -16%

What do the screens show for `CCOC(=O)c1cc2ccccc2n1C1CCN(CCc2ccccc2)CC1`?
KB-V1 cytotox: inactive; KB-3-1 tox: inconclusive

What do the screens show for `O=C(CN1CCN(C/C=C/c2ccccc2)CC1)NCc1ccc(Cl)cc1`?
KCNH2 3.1 block: -124*; KB-V1 cytotox: inconclusive; KB-3-1 tox: inactive; hERG WT inh: inconclusive; MCF10A rerep: inconclusive; SW480 rerep: -2%

How did COc1ccc(C(=O)Nc2ccc(S(=O)(=O)NC(C)(C)C)cc2)cc1[N+](=O)[O-] do in these assays?
KCNH2 3.1 block: -5; KB-V1 cytotox: inconclusive; KB-3-1 tox: inactive; hERG WT inh: 31; MCF10A rerep: 0.13µM*; SW480 rerep: 9%

How did O=c1c2ccccc2nc(-c2ccoc2)n1CCc1ccccc1 do in these assays?
KCNH2 3.1 block: 5; KB-V1 cytotox: 12µM*; KB-3-1 tox: inconclusive; hERG WT inh: 3; MCF10A rerep: inconclusive; SW480 rerep: 8%

What do the screens show for `COc1c(CC=C(C)C)c(O)cc2oc(=O)c3c4ccc(O)cc4oc3c12`?
KCNH2 3.1 block: 8; KB-V1 cytotox: inconclusive; KB-3-1 tox: inactive; hERG WT inh: 5; MCF10A rerep: 18µM*; SW480 rerep: inconclusive
